We go through 37 molecules from the supplement of paper PMC12494721.

Where a name gives a salt, the structure may show the parent alone. A number with no mark means an inactive call.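 How the source made its calls: for the amine columns active = adjusted P below 0.05 in both replicates with a change the same way and a mean fold change under 0.8 or over 1.25; inactive = the rest.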

For the first assay, the system named is Klebsiella aerogenes DSM 30053. Put plainly: fold change of Cadaverine concentration vs plate DMSO controls (fold change (ratio)); higher = more amine produced, active = hit call of the paper (significant change in both replicates, either direction). The settings on record: 20 µM; incubation time: 27 h, anaerobic, 37 °C. The procedure, abridged: (§1)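 Extracts of whole anaerobic mGAM cultures were analysed for amines by LC–triple-quadrupole MS with dynamic MRM and external calibration curves, with drift corrected within batch. Four gut strains were grown at 37 °C for 27 h in 80 µL wells with compounds at 20 µM final, sweeteners at 50 µM final. Each value expresses fold change over plate DMSO controls. The average of 2 biological replicates is shown.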
For the molecule `c1cc2ccc3cccc4ccc(c1)c2c34` [Pyrene], the “fold change of Cadaverine concentration” value was 1.03.

Consider `COc1cccc(C2(O)CCCCC2CN(C)C)c1` (stereo unspecified) [Tramadol hydrochloride], for which the “fold change of Cadaverine concentration” value was 1. As to `NC(=O)CN1CC(O)CC1=O` (stereo unspecified) [Oxiracetam], the “fold change of Cadaverine concentration” value is 1.07. The same measure, in the same setting: the same measure for `O=C(NC(=O)c1c(F)cccc1F)Nc1ccc(Cl)cc1`: 1.03.

Another assay has as its system Ruminococcus gnavus DSM 108212. The experiment in a line: fold change of 2-Phenylethylamine concentration vs plate DMSO controls (fold change (ratio)); higher = more amine produced, active = hit call of the paper (significant change in both replicates, either direction). The settings on record: 20 µM; incubation time: 27 h, anaerobic, 37 °C. Summed up:
as §1
For the molecule `CCCC(C)(COC(N)=O)COC(=O)NC(C)C` (stereo unspecified) [Carisoprodol], the “fold change of 2-Phenylethylamine concentration” value was 1.05.

For the molecule `CCC1(c2cccc(O)c2)CCCCN(C)C1` (stereo unspecified) [Meptazinol hydrochloride], the “fold change of 2-Phenylethylamine concentration” value was 0.997.

On to `CC(C)(C)NCC(O)c1ccccc1Cl` (stereo unspecified) [Tulobuterol hydrochloride], for which the “fold change of 2-Phenylethylamine concentration” value is 0.653. In the case of `C[C@]12CCC(=O)C(O)=C1CC[C@@H]1[C@@H]2CC[C@]2(C)C(=O)CC[C@@H]12` [Formestane], the “fold change of 2-Phenylethylamine concentration” value was 1.03. On to `C=C(C)[C@@H]1[C@H]2OC(=O)[C@@H]1[C@]1(O)C[C@H]3O[C@]34C(=O)O[C@H]2[C@]14C` [Picrotoxinin], for which the “fold change of 2-Phenylethylamine concentration” value was 1.03. The same measure, in the same setting: the same measure for `CCOc1cc(Oc2ccc(C(F)(F)F)cc2Cl)ccc1[N+](=O)[O-]`: 1.05; for `O=C(O)C(F)(F)C(F)(F)C(F)(F)C(F)(F)C(F)(F)C(F)(F)C(F)(F)C(F)(F)C(F)(F)F` [PFDeA (Perfluorodecanoic acid)]: 0.962. For `CC[C@@H](CO)NC(=O)[C@@H]1C=C2c3cccc4[nH]cc(c34)C[C@H]2N(C)C1` [Methylergometrine maleate], the “fold change of 2-Phenylethylamine concentration” value is 1.02.

As for `O=C(O)C(F)(F)C(F)(F)C(F)(F)C(F)(F)C(F)(F)C(F)(F)C(F)(F)F` [PFOA (Perfluorooctanoic acid)], the “fold change of 2-Phenylethylamine concentration” value is 0.878.

Turning to `COc1ccc2c(c1)[C@]13CCCC[C@@H]1[C@H](C2)N(C)CC3` [Dextromethorphan hydrobromide monohydrate], the “fold change of 2-Phenylethylamine concentration” value was 1.04. The same measure, in the same setting: the value for `CCOP(=S)(OCC)Oc1cc(C)nc(C(C)C)n1` was 1. The same measure, in the same setting: the same measure for `CC(=O)NC1CCSC1=O` (stereo unspecified) [Citiolone]: 1.31; for `CCCCN(CCCC)N=O` [DBNA (N-nitrosodibutylamine)]: 1.01; for `CC[C@H](C)[C@H]1O[C@]2(C=C[C@@H]1C)C[C@@H]1C[C@@H](C/C=C(\C)[C@@H](O[C@H]3C[C@H](OC)[C@@H](O[C@H]4C[C@H](OC)[C@@H](O)[C@H](C)O4)[C@H](C)O3)[C@@H](C)/C=C/C=C3\CO[C@@H]4[C@H](O)C(C)=C[C@@H](C(=O)O1)[C@]34O)O2.CO[C@H]1C[C@H](O[C@H]2[C@H](C)O[C@@H](O[C@@H]3/C(C)=C/C[C@@H]4C[C@@H](C[C@]5(C=C[C@H](C)[C@@H](C(C)C)O5)O4)OC(=O)[C@@H]4C=C(C)[C@@H](O)[C@H]5OC/C(=C\C=C\[C@@H]3C)[C@]54O)C[C@@H]2OC)O[C@@H](C)[C@@H]1O`: 0.885.

Regarding `C=CCC1(CC(C)C)C(=O)NC(=O)NC1=O` [Butalbital], the “fold change of 2-Phenylethylamine concentration” value is 1. On the same count and under the same terms, the value for `NCC(CC(=O)O)c1ccc(Cl)cc1` (stereo unspecified) [Baclofen] was 1.11.

Turning to `N#Cc1cc(Br)c(O)c(Br)c1`, the “fold change of 2-Phenylethylamine concentration” value is 1.01. Consider `N#CC(CCc1ccc(Cl)cc1)(Cn1cncn1)c1ccccc1` (stereo unspecified), for which the “fold change of 2-Phenylethylamine concentration” value is 1.08.

As to `CN(C)C(=O)Oc1ccc[n+](C)c1` [Pyridostigmine iodide], the “fold change of 2-Phenylethylamine concentration” value was 1.02.

With `CC(C)C[C@H](CN)CC(=O)O` [Pregabalin], the “fold change of 2-Phenylethylamine concentration” value was 1.06. For `Clc1ccc(C(OCCN2CCCCC2)c2ccccc2)cc1` (stereo unspecified) [Cloperastine hydrochloride], the “fold change of 2-Phenylethylamine concentration” value was 1. The same measure, in the same setting: the same measure for `O=[N+]([O-])c1ccc2ccc3cccc4ccc1c2c34` [1-Nitropyrene]: 0.967; for `COCC(=O)N(c1c(C)cccc1C)C(C)C(=O)OC` (stereo unspecified): 0.983. In the case of `CCCN1C[C@H](CSC)C[C@@H]2c3cccc4[nH]cc(c34)C[C@H]21` [Pergolide mesylate], the “fold change of 2-Phenylethylamine concentration” value was 1.04. For the molecule `COc1cc(OC)nc(NC(=O)NS(=O)(=O)c2ncccc2C(=O)N(C)C)n1`, the “fold change of 2-Phenylethylamine concentration” value is 0.998.

Turning to `CNC(C)(C)Cc1ccccc1` [Mephentermine hemisulfate], the “fold change of 2-Phenylethylamine concentration” value is 1.38.

`CC1(C)C(C=C(Cl)Cl)C1C(=O)OC(C#N)c1ccc(F)c(Oc2ccccc2)c1` (mixture of isomers): the “fold change of 2-Phenylethylamine concentration” value was 1.02. Same read-out and setting: the same measure for `CCC1(CC)C(=O)C=CNC1=O` [Pyrithyldione]: 0.996. As for `COP(=S)(OC)Oc1nc(Cl)c(Cl)cc1Cl`, the “fold change of 2-Phenylethylamine concentration” value was 0.866. On the same count and under the same terms, the same measure for `Nc1nc(N)nc(NC2CC2)n1` [Cyromazine]: 1; for `ClC1C(Cl)C(Cl)C(Cl)C(Cl)C1Cl` (stereo unspecified): 0.979; for `CCCN(CCC)C(=O)SCc1ccccc1`: 0.897. As for `Cc1ccccc1[N+](=O)[O-]` [2-Nitrotoluene], the “fold change of 2-Phenylethylamine concentration” value was 0.978. Regarding `c1cc2ccc3cccc4ccc(c1)c2c34` [Pyrene], the “fold change of 2-Phenylethylamine concentration” value was 1.

In the case of `COc1cccc(C2(O)CCCCC2CN(C)C)c1` (stereo unspecified) [Tramadol hydrochloride], the “fold change of 2-Phenylethylamine concentration” value is 0.873.

`NC(=O)CN1CC(O)CC1=O` (stereo unspecified) [Oxiracetam]: the “fold change of 2-Phenylethylamine concentration” value is 1.14.

Take `O=C(NC(=O)c1c(F)cccc1F)Nc1ccc(Cl)cc1`: the “fold change of 2-Phenylethylamine concentration” value was 0.98.
